Screening data as filed in PubChem.
NS1 function inh: inhibitors of influenza NS1 protein function. Potency, µM (series often up to 46.1 µM), without a hit: top-dose activity, positive = more growth. AID 2326. 0.4% of 270,000 active; calls by dose curve; further: potency means the concentration at half of the fitted maximal effect; actives are rising curves; nearly all actives have a fitted effect of over 50% in size
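Recovery from NS1-induced slow growth read by OD600 in budding yeast switched to galactose assay medium (pH 6.0, -URA) at 1:100 dilution. Compound 23 nl per well; the matching strain lacking NS1 serves as control.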
Pf growth 48h: inhibits P. falciparum growth in the first generation, 48 h; P. falciparum luciferase growth in erythrocytes, 48 h; Potency, µM (highest dose often 28.7 µM), without a hit: at the top dose activity change, negative = inhibition, usual class: inhibitors; 5.9% of 310,000 active; further: potency means the concentration at half of the fitted maximal effect; on the % scale 0 is the no-effect control and ±100 the full control effect
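First compound was added to culture medium, then infected red cells at 0.1% parasitemia and 2% hematocrit (final). After incubation at 37 C under 5% CO2, luciferase detection reagent was dispensed and light output recorded.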
Shiga inhibitor: blocks Shiga toxin action in Vero cells | 9.2% of 290,000 active | Vero cells, Shiga toxin protein synthesis inhibition reporter | AID 2315 | inhibition, % at 38.7 µM; in the data active means inhibition mostly above about 28%, no sharp cut-off; inactive means mostly below about 43%; further: 0% is about no effect
CHX counter: counter-screen for Shiga toxin inhibitors: cycloheximide protein synthesis inhibition | cell reporter, cycloheximide protein synthesis inhibition counterscreen | max response, % | 12% of 300,000 active | AID 2314; in the data active means max response mostly above about 13%, no sharp cut-off; inactive means mostly below about 14%; further: read at 38.3 µM for the half of the compounds with a filed dose; 0% is about no effect
Pf growth 96h: P. falciparum growth inhibition at 96 hours; Potency, µM (doses to about 28.7 µM), without a hit: at the highest dose activity change, negative = inhibition, usual class: inhibitors; AID 504834; P. falciparum luciferase reporter growth, 96 h; 6.9% of 320,000 active; further: potency means the concentration at half of the fitted maximal effect; on the % scale 0 is the no-effect control and ±100 the full control effect
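Erythrocytes infected with luciferase-expressing P. falciparum were dispensed at 2% hematocrit and 0.05% parasitemia (final), then incubated with compounds 96 hours at 37 C in 5% CO2. Luminescence after detection reagent addition reported growth.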
* = called active by the depositor; [ ] = remark or other dose. An excerpt weighted towards active compounds, which were near 21% of everything screened. Unless noted, the call rests on the fitted dose curve; in most records, active means well fitted inhibition curve with a large enough effect; inconclusive means small, poorly fitted or top-dose-only effect, or another doubt; inactive means no such curve, though single readings can be large or run the other way.

`O=C(N/N=C/c1ccccn1)c1ccc([N+](=O)[O-])cc1Cl` gave NS1 function inh 6.3%, Pf growth 48h -12.8%, CHX counter 27.9* and Pf growth 96h -84.8%.
`CCOc1ccc(S(=O)(=O)N2CCN(C(=O)c3ccco3)CC2)cc1` gave NS1 function inh -13.2%, Pf growth 48h 7.0%, Shiga inhibitor -4.4, CHX counter -2.4 and Pf growth 96h -15.7%.
`O=S(=O)(Nc1cc(Sc2cccc3cccnc23)c(O)c2ccccc12)c1ccc(F)cc1` gave NS1 function inh -17.8%, Pf growth 48h 2.62µM*, Shiga inhibitor active, CHX counter 24.5* and Pf growth 96h 7.5%.
COC(=O)c1c(NC(=O)COC(=O)CNC(=O)C2CCCCC2)sc(C)c1C was read as NS1 function inh 4.9%, Pf growth 48h 20.6%, Shiga inhibitor -12.7, CHX counter -2.5 and Pf growth 96h 40.1%.
For Cc1ccc(CNC(=O)CCC(=O)Nc2nnc(C)s2)cc1 the results were NS1 function inh 3.4%, Pf growth 48h inconclusive, Shiga inhibitor 2.4, CHX counter -3.3 and Pf growth 96h -14.4%.
Screening CC(C)C[C@@H](NC(=O)[C@H](Cc1ccccc1)NC(=O)c1cnccn1)B(O)O returned Pf growth 48h 0.0675µM* and Pf growth 96h 0.0301µM*.
For OCC(O)C(O)C(O)C(O)CO (centres undefined) the results were Pf growth 48h -18.6%, Shiga inhibitor 11.7, CHX counter -4.8 and Pf growth 96h -1.6%.
Screening COc1ccccc1C(=O)N/N=C/c1cnc2ccccc2n1 returned NS1 function inh -29.7%, Pf growth 48h 114.6%, Shiga inhibitor 125.3*, CHX counter 58.6* and Pf growth 96h 81.0%.
Screening Cc1n[nH]c(=S)n(/N=C/c2cccc([N+](=O)[O-])c2)c1=O returned NS1 function inh -4.8%, Pf growth 48h 1.65µM*, Shiga inhibitor -11.7, CHX counter -0.4 and Pf growth 96h inconclusive.
`Cc1ccc(NC2=C(Cl)C(=O)OC2NC(=O)c2ccccc2)cc1` (centres undefined) gave NS1 function inh 3.8%, Pf growth 48h inconclusive, Shiga inhibitor 10.7, CHX counter -5.7 and Pf growth 96h 1.04µM*.
Screening CCOc1ccc(S(=O)(=O)N2CCN(C(=O)c3cc4c(s3)CCCC4)CC2)cc1 returned NS1 function inh -17.8%, Pf growth 48h -1.6%, Shiga inhibitor -2.0, CHX counter -7.1 and Pf growth 96h inconclusive.
COc1ccc(/C=N/NC(=O)c2ccncc2)cc1CN1CCN(c2ccc(F)cc2)CC1 was read as Pf growth 48h -2.4%, Shiga inhibitor -6.1, CHX counter 1.9 and Pf growth 96h 3.7µM*.
For CCCn1c(SCC(=O)c2[nH]c(C)c(C(C)=O)c2C)n[nH]c1=O the results were NS1 function inh 0.9%, Pf growth 48h 33.4%, Shiga inhibitor -2.1, CHX counter 1.6 and Pf growth 96h 1.3%.
CN(C)S(=O)(=O)c1ccc(NC(=S)NC(=O)c2cccs2)cc1 was read as NS1 function inh 6.1%, Pf growth 48h 13.3%, Shiga inhibitor 22.9, CHX counter 10.8* and Pf growth 96h 9.28µM*.
`c1ccc(-c2nc(-c3ccccn3)nc(-c3ccccn3)n2)nc1` gave NS1 function inh -2.3%, Pf growth 48h inconclusive, Shiga inhibitor -6.8, CHX counter 1.4 and Pf growth 96h inconclusive.
For COC(=O)CSc1nc2ccc(C)cc2[nH]1 the results were NS1 function inh 6.4%, Pf growth 48h 17.9%, Shiga inhibitor 0.4, CHX counter 5.6 and Pf growth 96h 46.9%.
For CCOc1ccccc1CNC(=O)Cn1ccc2cc(S(=O)(=O)N3CCC(C)CC3)ccc21 the results were NS1 function inh inconclusive, Pf growth 48h inconclusive, Shiga inhibitor -2.5, CHX counter 18.6 and Pf growth 96h -21.3%.
`CC1CCC(NC(=O)C(Cc2ccccc2)n2cccc2)CC1` (centres undefined) gave NS1 function inh -4.6%, Pf growth 48h inconclusive, Shiga inhibitor 28.6, CHX counter 5.4 and Pf growth 96h inconclusive.
For COc1ccc(C)cc1Nc1nc(N)c2cc(OC)c(OC)cc2n1 the results were NS1 function inh 5.1%, Pf growth 48h 1.04µM*, Shiga inhibitor 4.3, CHX counter 5.2 and Pf growth 96h 1.6%.
Screening CC/C(O)=C1\C(=O)CC(c2ccccc2)CC1=NCCc1c(C)[nH]c2ccc(C)cc12 (centres undefined) returned NS1 function inh -4.6%, Pf growth 48h inconclusive, Shiga inhibitor -5.9, CHX counter -3.0 and Pf growth 96h inconclusive.
Screening CC(=O)Nc1ccc(SCC(=O)Nc2sccc2C#N)cc1 returned Pf growth 48h 46.4%, Shiga inhibitor 62.9*, CHX counter 33.2* and Pf growth 96h 55.9%.
